Source: PubChem BioAssay (NCATS)
Results filed as inconclusive are left out. The source made the active and inactive calls. The call rests on the fitted dose curve; in most records, active means well fitted curve in the direction sought with a large enough effect; inconclusive means small, poorly fitted or top-dose-only effect, or another doubt; inactive means no such curve, though single readings can be large; an effect the other way counts as inactive or inconclusive.

Key:
[1] = qHTS assay for measurement of the activity of small molecule inhibitors on Zika virus induced Caspase-3 activity in human iPSC derived neural progenitor cells (hNPCs) (AID 1224857); further: % of control where 0% means no effect; nearly all actives have a fitted effect of over 65% in size
In short: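 Values are percent inhibition of virus-induced caspase-3/7 signal, scaled between uninfected cells and ZIKV-infected cells. Infection used 2 FFU/cell for 6 h after 1 h compound exposure.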

[2] = qHTS assay for measurement of the activity of small molecule inhibitors on Zika virus induced Caspase-3 activity in human astrocytoma cells (AID 1224859);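 further: plate controls were ZIKV-infected untreated cells for no effect and uninfected cells for full effect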
In short: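 Compound added 1 h pre-infection; ZIKV 2 FFU/cell on SNB-19 cells, 6 h, 37 C/5% CO2. Caspase-Glo 3/7 luminescence; values as % inhibition of ZIKV-induced caspase activity.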

[3] = qHTS assay to identify small molecule inhibitors of chordoma cells - UCH-1 (AID 1259355); further: on the % scale 0 is the no-effect control and ±100 the full control effect; nearly all actives have a fitted effect of over 55% in size
In short: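 Cells (800/well) were seeded and left overnight at 37 C, 5% CO2, then treated with drugs at 15 concentrations plus a combination mix of auranofin, camptothecin, doxorubicin, rubitecan and topotecan. Viability after 48hr was read by CellTiter-Glo luminescence.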

[4] = qHTS assay to identify small molecule inhibitors of chordoma cells - UCH-2 (AID 1259356); further: series mostly up to about 46 µM; on the % scale 0 is the no-effect control and ±100 the full control effect
[5] = P-glycoprotein substrates identified in KB-8-5-11 adenocarcinoma cell line, qHTS therapeutic library screen (AID 1346987); details: outcome: dose series up to 44.5 µM; further: series mostly up to about 44 µM; on the % scale 0 is the no-effect control and ±100 the full control effect; nearly all actives have a fitted effect of over 65% in size
In short: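 KB-8-5-11, a colchicine-selected P-gp-overexpressing KB-3-1 subline, was grown without colchicine for the assay. Cells were seeded at 500 cells/well, dosed in concentration-response and incubated 72 h at 37 degree C, 5% CO2. Viability was read by CellTiter-Glo luminescence.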

[6] = NS1 protein of Zika virus - qHTS assay to identify small molecule inhibitors in human HEK 293 cells (AID 1347053);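 further: series mostly up to about 46 µM; plate controls were infected untreated cells for no effect and uninfected cells for full effect; nearly all actives have a fitted effect of over 55% in size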
In short: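 HEK 293 cells, seeded 20 h at 37 C, were pretreated with compound 1 h, then infected with ZIKV MR766 (MOI = 0.5) for 24 h. NS1 was read by TR-FRET with two anti-NS1 antibodies, normalized to uninfected and infected wells.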

[7] = qHTS of pediatric cancer cell lines to identify multiple opportunities for drug repurposing: Primary screen for TC32 cells (AID 1347089); further: on the % scale 0 is the no-effect control and ±100 the full control effect; nearly all actives have a fitted effect of over 60% in size
In short: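 Measured quantity: luminescence from CellTiter-Glo, reflecting metabolically active TC32 cells following 48 h of compound. Curves came straight from multi-point titrations, with 8 or 11 points in primary and 11 in confirmatory screening.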

[8] = qHTS of pediatric cancer cell lines to identify multiple opportunities for drug repurposing: Primary screen for DAOY cells (AID 1347090);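 further: series mostly up to about 46 µM; plate controls were DMSO for no effect and bortezomib for full effect; nearly all actives have a fitted effect of over 55% in size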
In short: (§1)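 Viability measured as metabolically active cells via CellTiter-Glo luminescence following 48 hours of compound exposure, 11-point dilutions in confirmatory testing. 500-1,000 cells/well plated 5 hours before dosing; controls were DMSO and 2.3 µM bortezomib.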

[9] = qHTS of pediatric cancer cell lines to identify multiple opportunities for drug repurposing: Primary screen for SJ-GBM2 cells (AID 1347091);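 further: plate controls were DMSO neutral control for no effect and bortezomib for full effect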
In short: as §1

[10] = qHTS of pediatric cancer cell lines to identify multiple opportunities for drug repurposing: Primary screen for A673 cells (AID 1347092); further: on the % scale 0 is the no-effect control and ±100 the full control effect; nearly all actives have a fitted effect of over 45% in size
In short: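 Cells are plated, rested 5 h, dosed by pintool, incubated 48 h, then lysed with CellTiter-Glo and read by luminescence. DMSO is the neutral control; bortezomib at 2.3 uM final is the positive control.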

[11] = qHTS of pediatric cancer cell lines to identify multiple opportunities for drug repurposing: Primary screen for SK-N-MC cells (AID 1347093);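 further: series mostly up to about 46 µM; plate controls were DMSO neutral control for no effect and bortezomib for full effect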
In short: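 Metabolically active cells were quantified by ATP-dependent luminescence (CellTiter-Glo, 15 min at room temperature) following 48 h treatment. Cells had been plated at 500-1,000 per well and settled for 5 h beforehand.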

[12] = qHTS of pediatric cancer cell lines to identify multiple opportunities for drug repurposing: Primary screen for BT-37 cells (AID 1347094);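 further: series mostly up to about 57 µM; plate controls were DMSO for no effect and bortezomib for full effect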
In short: (§2)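 500-1,000 cells/well; 5 h pre-incubation 37 °C/5% CO2; compound pinned; 48 h; CellTiter-Glo, 15 min RT; luminescence. MIPE 11-pt from 0.78 nM, NPC 8-pt from 0.59 nM final. Bortezomib 2.3 µM final as positive control.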

[13] = qHTS of pediatric cancer cell lines to identify multiple opportunities for drug repurposing: Primary screen for NB-EBc1 cells (AID 1347095);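 further: plate controls were DMSO neutral control for no effect and bortezomib for full effect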
In short: as §2

[14] = qHTS of pediatric cancer cell lines to identify multiple opportunities for drug repurposing: Primary screen for U-2 OS cells (AID 1347096);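 further: plate controls were DMSO wells for no effect and bortezomib positive control wells for full effect; nearly all actives have a fitted effect of over 50% in size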
In short: (§3)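 Viability after 48 h compound treatment at 37C, 500-1,000 cells/well, read as ATP luminescence with CellTiter-Glo. Primary screens used 11-point (MIPE, 0.78 nM-46 µM) or 8-point (NPC, 0.59 nM-46 µM) final concentrations; follow-up screens used 11-point dilutions.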

[15] = qHTS of pediatric cancer cell lines to identify multiple opportunities for drug repurposing: Primary screen for Saos-2 cells (AID 1347097); further: on the % scale 0 is the no-effect control and ±100 the full control effect; nearly all actives have a fitted effect of over 40% in size
In short: as §2

[16] = qHTS of pediatric cancer cell lines to identify multiple opportunities for drug repurposing: Primary screen for SK-N-SH cells (AID 1347098);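 further: DMSO served as neutral control and bortezomib at 2.3 µM as positive control; on the % scale 0 is the no-effect control and ±100 the full control effect; nearly all actives have a fitted effect of over 65% in size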
In short: (§4)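 Cells (500-1,000/well) rested 5 h, then received compounds for 48 h; metabolically active cells were measured by CellTiter-Glo luminescence. Final concentrations spanned up to 46 µM (MIPE, 11-point) or 0.59 nM-46 µM (NPC, 8-point) in primary screens, 11-point in follow-ups.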

[17] = qHTS of pediatric cancer cell lines to identify multiple opportunities for drug repurposing: Primary screen for NB1643 cells (AID 1347099);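 further: plate controls were DMSO neutral control for no effect and bortezomib positive control for full effect; nearly all actives have a fitted effect of over 50% in size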
In short: as §2

[18] = qHTS of pediatric cancer cell lines to identify multiple opportunities for drug repurposing: Primary screen for LAN-5 cells (AID 1347100);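 further: plate controls were DMSO neutral control for no effect and bortezomib positive control for full effect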
In short: as §3

[19] = qHTS of pediatric cancer cell lines to identify multiple opportunities for drug repurposing: Primary screen for BT-12 cells (AID 1347101);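 further: plate controls were DMSO for no effect and bortezomib positive control for full effect; nearly all actives have a fitted effect of over 25% in size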
In short: as §4

NNC(=O)CP(=O)(c1ccccc1)c1ccccc1
inactive: outcome [1] | outcome [2] | outcome [3] | outcome [4] | outcome [5] | outcome [6] | outcome [7] | outcome [8] | outcome [9] | outcome [10] | Potency [11] | outcome [12] | outcome [13] | outcome [14] | outcome [15] | outcome [16] | Potency [17] | outcome [18] | outcome [19]

N[C@@H](Cc1ccc(O)cc1)C(=O)O
inactive: activity change, negative = inhibition [1] 4.45% [at 9.06 µM] | activity change, negative = inhibition [2] -11% [at 9.06 µM] | outcome [3] | outcome [4] | outcome [5] | activity change, negative = inhibition [6] 1.13% [at 9.2 µM] | activity change, negative = cytotoxic [7] 18.1% [at 9.17 µM] | activity change, negative = cytotoxic [8] 6.24% [at 9.22 µM] | activity change, negative = cytotoxic [9] 12% [at 9.22 µM] | activity change, negative = cytotoxic [10] 2.23% [at 9.22 µM] | activity change, negative = cytotoxic [11] 11% [at 9.22 µM] | activity change, negative = cytotoxic [12] 20.6% [at 11.5 µM] | activity change, negative = cytotoxic [13] 15% [at 9.22 µM] | activity change, negative = cytotoxic [14] 16.3% [at 9.22 µM] | activity change, negative = cytotoxic [15] 14.8% [at 9.22 µM] | activity change, negative = cytotoxic [16] 5.3% [at 11.4 µM] | activity change, negative = cytotoxic [17] 17.5% [at 9.22 µM] | activity change, negative = cytotoxic [18] 6.26% [at 9.22 µM] | activity change, negative = cytotoxic [19] 11.7% [at 11.5 µM]

CCN(CC)CCOC(=O)C(c1ccccc1)c1ccccc1
inactive: outcome [1] | outcome [2] | outcome [3] | outcome [4] | outcome [5] | outcome [6] | outcome [7] | outcome [8] | outcome [9] | outcome [10] | Potency [11] | outcome [12] | outcome [13] | outcome [14] | outcome [15] | outcome [16] | Potency [17] | outcome [18] | outcome [19]

Cc1ccsc1/C=C/C1=NCCCN1C
inactive: outcome [1] | outcome [2] | outcome [3] | outcome [4] | outcome [5] | outcome [6] | outcome [7] | outcome [8] | outcome [9] | outcome [10] | Potency [11] | outcome [12] | outcome [13] | outcome [14] | outcome [15] | outcome [16] | Potency [17] | outcome [18]

Cc1c(C)c2c(c(C)c1OC(=O)c1cccnc1)CC[C@@](C)(CCC[C@H](C)CCC[C@H](C)CCCC(C)C)O2
inactive: outcome [1] | outcome [2] | outcome [3] | outcome [4] | outcome [5] | outcome [6] | outcome [7] | outcome [8] | outcome [9] | outcome [10] | Potency [11] | outcome [12] | outcome [13] | outcome [14] | outcome [15] | outcome [16] | Potency [17] | outcome [18] | outcome [19]

COc1ccc(-c2cc(=O)c3c(O)cc(O[C@@H]4O[C@H](CO[C@@H]5O[C@@H](C)[C@H](O)[C@@H](O)[C@H]5O)[C@@H](O)[C@H](O)[C@H]4O)cc3o2)cc1O
inactive: outcome [1] | outcome [2] | outcome [3] | outcome [4] | outcome [5] | outcome [6] | outcome [7] | outcome [8] | outcome [9] | outcome [10] | Potency [11] | outcome [12] | outcome [13] | outcome [14] | outcome [15] | outcome [16] | Potency [17] | outcome [18] | outcome [19]

CCN(CC)S(=O)(=O)c1ccc(C(=O)O)cc1
inactive: outcome [1] | outcome [2] | outcome [3] | outcome [4] | outcome [5] | outcome [6] | outcome [7] | outcome [8] | outcome [9] | outcome [10] | Potency [11] | outcome [12] | outcome [13] | outcome [14] | outcome [15] | outcome [16] | Potency [17] | outcome [18] | outcome [19]
